About 83,000 compounds went through this panel and 20% of them were active in at least one assay; those are over-represented in the sample as a whole.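 Note: values are percent growth. 100 is the growth of untreated cells, values between 100 and 0 indicate rising inhibition; between -100 and 0 indicates cell death.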 Calls of active or inactive are those of the source. Rule for the calls: active = growth percent below 10; inactive = the rest.
These molecules were tested on HL-60(TB) leukemia (assay: NCI-60 one-dose screen, 48 h (100 = growth as untreated, 0 = no growth, -100 = all killed)). Conditions: 10 µM unless noted.

SMILES | growth
O=S(=O)(NC1c2ccccc2Oc2ccccc21)c1cc(Cl)ccc1Cl | 86.7% (inactive)
COc1ccc(-c2cc(-c3cccnc3)nc(S(=O)(=O)CC(=O)Nc3ccc(C)cc3)c2C#N)cc1OC | 113% (inactive)
O=C(/C=C/c1cccc(Oc2ccccc2)c1)c1ccc(Nc2nc(Nc3ccc(F)cc3)nc(Nc3ccc(Cl)cc3)n2)cc1 | -38.2% (active)
CCOC(=O)/C=C(/C)Sc1cc(O)c2ccccc2c1O | 20.5% (inactive)
O=C1CC2C=CCN2C=C1NC(=O)c1ccccc1 (stereo not given) | 100% (inactive)
O=C(Nc1ncc(Cc2ccccc2)s1)c1sc2ccccc2c1Cl | -9.41% (active)
CN(CCOc1ccc(C#N)cc1)CCOc1ccc(C#N)cc1 | 42.4% (inactive)
CCCn1c2cc(OCc3cn(-c4ccc(Cl)cc4)nn3)ccc2c2ccnc(C)c21 | -51.4% (active)
O=C1/C(=C/c2ccc(OCc3ccccc3)cc2)Oc2cc(OCCN3CCCCC3)ccc21 | 80.9% (inactive)
Cc1ccc2c(C3C(C#N)=C(N)Oc4cc5ccccc5cc43)cc(=O)oc2c1 (stereo not given) | -14.2% (active)
O=C1Nc2ccccc2C1(c1c[nH]c2ccccc12)c1c[nH]c2ccccc12 | 77.8% (inactive)
Cc1cnc(SCc2ccc(Cl)cc2Cl)nc1Nc1ccc(Cl)c(Cl)c1 | 81% (inactive)
COc1cc(Nc2ccnc(NCCNc3ccnc4cc(Cl)ccc34)n2)cc(OC)c1 | 11.9% (inactive)
COc1cc(/C=C/c2cn[nH]c2-c2ccc(C)cc2)cc(OC)c1OC | 4.76% (active)
O=C1ON=[N+](c2ccc(Cc3ccc([N+]4=NOC(=O)C4CN4CCOCC4)cc3)cc2)C1CN1CCOCC1 (stereo not given) | 86.4% (inactive)
N#Cc1c(-c2ccccc2)nc(SCC(=O)N2CCOCC2)[nH]c1=O | 55.9% (inactive)
CN(C)c1ccc(Nc2c3ccccc3nc3cc(NC(=O)CCN4CCCC4)ccc23)cc1 | -57.9% (active)
CNCCCNc1nc2ccccc2c2c(=O)c3cc(F)ccc3sc12 | -5.1% (active)
CN(C)CCN1C(=O)c2cccc3c(/C=C/CN4C(=O)c5cccc6cccc(c56)C4=O)ccc(c23)C1=O | 12.9% (inactive)
O=c1oc2c3ccc4cnccc4c3[nH]c2c2ccccc12 | 27.1% (inactive)

SMILES | growth
CC(C)(C)OC(=O)c1ccc(NCc2cc(O)ccc2O)cc1 | -39.3% (active)
CC(=O)N(C)c1ccc([N+](=O)[O-])cc1 | 72.8% (inactive)
Oc1c(C(Nc2ccccc2Br)c2ccccc2)ccc2cccnc12 (stereo not given) | -17.8% (active)
Cn1ccnc1C(=O)/C=C/c1ccccc1 | 8.05% (active)
CC(C)Sc1nc(NNC(N)=S)c(C#N)c(-c2ccc(F)cc2)n1 | 94.9% (inactive)
Cn1c2ccccc2c2c3[nH]c(=O)[nH]c(=O)c3c3c4ccccc4n(C)c3c21 | 48.9% (inactive)
CCOC(=O)c1c(/N=C2\SC(=O)/C(=C\C(=O)OC)N2NC)sc2c1CCN(C(=O)OCC)C2 | 108% (inactive)
C=CCOC(=O)C1=C(C)NC2=C(C(=O)CCC2)C1c1ccc(F)cc1 (stereo not given) | 87.8% (inactive)
CC(C)(C)c1ccc(S(=O)(=O)O)s1 | 82.5% (inactive)
c1ccc(-c2c(-c3ccccc3)[n+](Cc3ccc4ccccc4c3)cn2Cc2ccc3ccccc3c2)cc1 | -67.1% (active)
O=C(/C=C(\Nc1ccccc1)c1ccccc1)c1cn(-c2ccc([N+](=O)[O-])cc2)nn1 | 114% (inactive)
CCN1CCN(c2nc(C)cc(N(CCCNc3ccnc4cc(Cl)ccc34)Cc3ccc4c(c3)OCO4)n2)CC1 | -60.4% (active)
O=C1/C(=C/c2ccc(Br)cc2)COc2ccc(O)c(O)c21 | -23.2% (active)
CCN(CC)c1ccc(/C=N\NC(=O)c2cccc(Nc3ccnc(C(F)(F)F)c3)c2)c(O)c1 | 69.2% (inactive)
COc1cc(/C=C2\CN(C(=O)OC(C)(C)C)C/C(=C\c3ccc(O)c(OC)c3)C2=O)ccc1O | 97.1% (inactive)
CC(C)(C)C(=O)OCOP(=O)(OCOC(=O)C(C)(C)C)C1CC(O)N(O)C1=O (stereo not given) | 13.1% (inactive)
CCOc1ccc(-n2cc(-c3ccc(N(C)C)cc3)[n+]3c2CCCCC3)cc1 | -0.266% (active)
O=C/C=C/c1ccc([N+](=O)[O-])cc1 | 106% (inactive)
O=C(NCc1ccc(Cn2c(=O)sn(-c3ccccc3)c2=O)cc1)OCc1ccc2c(Br)cc(Br)c(O)c2n1 | -41.3% (active)
COc1cc(Cl)cc(-c2nn(-c3cccc(NC(=O)Nc4ccc(Cl)c(Cl)c4)c3)cc2-c2ccncc2)c1 | -5.12% (active)

— PubChem BioAssay (NCI)
